Experimental findings from ChEMBL document CHEMBL4513216, “Probing the Open Global Health Chemical Diversity Library for Multistage-Active Starting Points for Next-Generation Antimalarials” (ACS Infect Dis, 2020) are described below.

Among all 68,000 compounds or so, about 2,700 (4%) showed an effect of 50% or more. The entries come from a sample that favours strong results as a whole.

For the assay, the system named is Plasmodium berghei. Kind of assay: Screen against P. berghei liver stage (PbLuc), transformed with Luciferase, at 2uM. The following applies: tested at 2 uM. Type of assay: functional, HepG2.
As for `Fc1cccc(N2CCCC3(C2)CN(c2ncccn2)CCO3)c1` (configuration not stated), the INHIBITION was 39.9%.
Turning to `CSCCN(C)Cc1ccc(F)cc1C#N`, the INHIBITION was determined as -63.41%.
Next, `Cc1nnc(NC(=O)c2c3c(nn2C2CCS(=O)(=O)C2)CCC3)s1` (configuration not stated): 48.68%; `Cc1ccc2[nH]c(C3CCN(C)CC3)nc2c1`: -5.34%; `CCc1ccsc1C(=O)N1CCN(CC(C)O)CC1` (configuration not stated): -10.66%.
`CCc1ccc(CN2CCC3(CC2)C(=O)N(C)CCN3CC)cc1`: the INHIBITION is reported as 47.42%.
Regarding `Cc1ccc(-c2nc(CN3CCN(S(=O)(=O)N(C)C)CC3)cs2)o1`, the INHIBITION was 53.12%.
`CN(C)c1nc2c(c(N(C)C)n1)CCN(C(=O)CN1CCC(O)CC1)C2`: the INHIBITION is on record as 13.99%.
The figure for `Nc1nccc(N2CCC(c3cc(Cc4ccccc4)n[nH]3)CC2)n1` is 56.33%; for `O=c1cc(CN2CCCC(CCc3c(F)cccc3F)C2)[nH]c(=O)[nH]1` (configuration not stated) it is -21.63%.
With `CC(c1ccccc1)N(C)C(=O)CN1CCCc2cc(F)cc(F)c21` (configuration not stated), the INHIBITION was found to be 27.52%.
For `CCc1nn(C)c2[nH]nc(NC(=O)c3cccnc3OCC(C)C)c12`, the INHIBITION came out at 5.94%.
As to `CCOCC1CN(c2ccc(C)nn2)Cc2cnn(CC)c21` (configuration not stated), the INHIBITION was found to be -3.65%.
For `Cc1ccc(S(=O)(=O)N2CCC(S(=O)(=O)c3nncn3C)CC2)cc1C`, the INHIBITION is -19.3%.
The figure for `O=C(NCCc1ccncc1)C1CCN(Cc2ccco2)CC1` is -0.55%; for `NC(=O)NCC1CCCCN1Cc1nc(-c2ccco2)no1` (configuration not stated) it is -3.06%.
`CCn1ccc(NS(=O)(=O)c2cccc(COC)c2)n1`: the INHIBITION turned out to be -85.71%.
The figure for `CC(C)n1cc(-n2cc3nc(N4CCOCC4)[nH]cc-3c2=O)cn1` is 53.22%; for `Nc1cccnc1N1CCN(c2ccccc2)CC1` it is -43.35%.
Next, `CC(C)c1nc(C2CCCN2c2ccnc(C3CCCC3)n2)no1` (configuration not stated): 14.92%; `CC(C)N(C)S(=O)(=O)N1CCCC1CC(=O)c1cccs1` (configuration not stated): 2.71%.
The figure for `O=C(CCC1CCCC1)N1CCCC(c2ncc3c(n2)CCNC3)C1` (configuration not stated) is 24.89%.
In the case of `CCS(=O)(=O)N1CCC2(CC(=O)N(c3ccccc3C)C2)C1` (configuration not stated), the INHIBITION is 46.87%.
Next, `c1cncc(-c2noc(C3CN(Cc4cccs4)C3)n2)c1`: 51.71%.
Take `NC(=O)CN1C(=O)CO[C@H]2CN(Cc3ccc(F)c(F)c3)C[C@H]21`: the INHIBITION stood at 27.65%.
Take `CN(C[C@@H]1CCC[C@@H]2CN(Cc3cccnc3)C[C@@H]21)C1CC1`: the INHIBITION amounted to 61.09%.
The figure for `CC(NC(=O)N1CCc2ccccc2C1)c1nncn1C` (configuration not stated) is -56.96%.
`O=C(c1cnnn1-c1ccccc1)N1CCCC(c2ccn[nH]2)C1` (configuration not stated): the INHIBITION is given as -44.17%.
As for `CCN1CCC2(COCc3c(C)nc(N4CCOCC4)nc32)C1` (configuration not stated), the INHIBITION is listed as -9.91%.
The figure for `COc1cc(C(=O)N(Cc2cnn(C)c2)C(C)C)ccc1OC(C)C` is -31.57%.
The figure for `CCn1cc(S(=O)(=O)NC2CCCN(CCCc3ccccc3)C2)cn1` (configuration not stated) is 7.21%.
The figure for `COc1ccc(CN2C[C@H]3CCC[C@@H](CN(C)C4CC4)[C@H]3C2)cn1` is 0.42%; for `COc1ccc2c(c1)CCCC2CC(=O)NCC(=O)O` (configuration not stated) it is -35.22%; for `Cn1nc(C2CC2)c2c1NC(=O)CC2c1ccc(CN2CCCCC2)s1` (configuration not stated) it is 22.63%.
Regarding `Fc1ccc(-c2cnc(C3CCNCC3)cn2)cc1`, the INHIBITION stood at 14.8%.
`Cc1ncc(S(C)(=O)=O)c(N(C)CCCc2cnn(C)c2)n1`: the INHIBITION is 13.95%.
Consider `CCS(=O)(=O)N1CCC2(CC1)CC(COC)N(c1ncccn1)C2` (configuration not stated), for which the INHIBITION is 28.45%.
Next, `CCNc1cc2c(nn1)CCN(C(=O)C(C)c1c(C)noc1C)C2` (configuration not stated): -45.83%.
Next, `O=S1(=O)NC(C2CCN(Cc3ccccn3)CC2)Nc2ccccc21` (configuration not stated): 30.31%; `O=C(c1cnccn1)N1CCN2C[C@H](OCc3ccccc3F)C[C@H]2C1`: -6.88%; `CC(NCC(=O)NCC(=O)Nc1ccc(F)cc1)c1cccs1` (configuration not stated): 16.95%.
The figure for `CCOCCN1CCN(Cc2coc(-c3cccc(F)c3)n2)CC1` is 62.13%; for `Cc1cccc(CN2CCc3c(nc(N4CCC(C)CC4)[nH]c3=O)C2)n1` it is 23.94%; for `CCc1ccc(O)c(C(=O)N2CCCN(CC(=O)N(CC)CC)CC2)c1` it is 46.3%.
`COc1ccc(F)c(CN2CCC(c3cc(O)nc(C)n3)C2)c1` (configuration not stated): the INHIBITION was 25.87%.
The figure for `CS(=O)(=O)CCN(Cc1cccc(O)c1)C1CCC(O)CC1` (configuration not stated) is 50.4%.
With `COCCC1CN(Cc2cn(CCC(N)=O)c3ccccc23)CCO1` (configuration not stated), the INHIBITION is 26.22%.
Regarding `Cc1cncc(CN2CC[C@@](O)(CNC(=O)c3c[nH]cn3)[C@H](O)C2)c1`, the INHIBITION was 19.36%.
The figure for `Cc1cccc(CN2C[C@@H]3CN(C(=O)c4cnoc4C)C[C@@H]3C2=O)n1` is 35.89%.
Next, `CCNC(=O)CCC(=O)NC1(c2cccc(C(F)(F)F)c2)CCC1`: 18.85%; `Cc1noc(C)c1CNCc1ccccc1N(C)C1CCN(C)CC1`: 50.46%.
Turning to `O=C(NCCN1CCCC1)Nc1cc(C(=O)N2CCOCC2)ccc1Cl`, the INHIBITION is 19.81%.
The figure for `O=C(NCC1CCOC1)c1cc(-c2ccc(Cl)cc2)n[nH]1` (configuration not stated) is 61.07%; for `O=C(N1CCCC(n2cncn2)C1)C1(c2ccc(Cl)cc2)CCC1` (configuration not stated) it is 45.83%.
The figure for `O=C1CSC(c2ccc(Cl)cc2Cl)c2c(n(C3CCOCC3)[nH]c2=O)N1` (configuration not stated) is 5.47%; for `CC(C)c1nc(CCn2cncn2)n(-c2ccc3c(c2)OCCO3)n1` it is -39.01%; for `O=C(NCCCN1CCOCC1)c1ccn(COc2ccc(F)cc2)n1` it is 58.42%.
In the case of `Cc1ncc(CNCC(=O)NCC(F)(F)F)n1-c1ccccc1`, the INHIBITION is reported as 48.21%.
In the case of `Cc1cccc(CNc2nnc(C(C)C)o2)c1`, the INHIBITION came out at 3.62%.
`COc1ncnc(N(C)C)c1NC(=O)Cc1c[nH]c2ccc(F)cc12`: the INHIBITION came to 62.92%.
As for `O=S(=O)(c1cccnc1)N1CCCCC1CCN1CCOCC1` (configuration not stated), the INHIBITION is on record as -13%.
`CCN(Cc1noc(CC(C)C)n1)Cc1ccccc1Cl`: the INHIBITION is recorded as -33.2%.
Next, `COC[C@]1(O)CCN(Cc2ccc(N(C)C)nc2)CC1(C)C`: 32.21%.
Next, `Cc1nnc(NC(=O)NCc2ccnc(N(C)C)c2)s1`: 29.71%; `O=C(C1CC(F)(F)C1)N1C[C@@H]2CN(CC3CC3)CCO[C@@H]2C1`: -14.21%; `Cc1ccc(C(CNCc2cccc3c2OCO3)N2CCOCC2)o1` (configuration not stated): 71.53%.
Next, `O=C(NCc1cccnc1)Nc1cc(C(F)(F)F)c[nH]c1=O`: -13.92%; `Cc1cccc(CNC2CC3(CCN(CCO)CC3)c3ccccc32)n1` (configuration not stated): 34.02%.
With `CC(C)(C)n1nc(C2CC2)cc1C(=O)NC1CCN(CC(N)=O)CC1`, the INHIBITION was 40.97%.
The figure for `CN(C)c1ccc(CNC(=O)NCCc2cccs2)cn1` is 9.17%; for `CC(C)NC(=O)CNC(=O)C12CCC(=O)N1c1cc(Cl)ccc1S2` (configuration not stated) it is 62.51%.
For `O=c1c2cccc(C(F)(F)F)c2ncn1CCN1CCNCC1`, the INHIBITION is listed as 50.61%.
As to `CN(C)c1ccc(CN(CCCn2ccnc2)Cc2c[nH]cn2)cc1`, the INHIBITION is given as 18.15%.
Turning to `COc1cccc(-c2noc(C3CCN(Cc4ccccc4C)C3)n2)c1` (configuration not stated), the INHIBITION was 3.97%.
Regarding `Cc1ccc(CN(Cc2ccccn2)C(=O)[C@H]2CC[C@@H](N)C2)s1`, the INHIBITION came to 26.74%.
Turning to `c1cnc(NCCCOC2CCOCC2)nc1`, the INHIBITION came to 74.34%.
Next, `Cc1ccc(CC(=O)N2CCC(Nc3cccnn3)CC2)s1`: 50.75%.
Consider `CCC(C)(C)n1nnnc1C(c1cccs1)N1CCc2ccccc2C1` (configuration not stated), for which the INHIBITION is recorded as 36.24%.
Next, `Cc1ccccc1CSCCn1nc2ccccn2c1=O`: 6.3%.
As for `Cc1c(C(C)NCC2CCCC2)cnn1-c1ccc(F)cc1F` (configuration not stated), the INHIBITION is listed as 10.05%.
With `CC(C)C(=O)N1CCN(Cc2ccccn2)CC2(CC(=O)N(C)C2)C1` (configuration not stated), the INHIBITION was 31.5%.
In the case of `Cc1ccccc1OCCC(=O)N1CCCC(n2cncn2)C1` (configuration not stated), the INHIBITION came to 2.08%.
With `CN(CCn1ccnc1-c1ccccn1)S(C)(=O)=O`, the INHIBITION is reported as 35.52%.
The figure for `O=C(O)c1cc(-c2ccoc2)cc(S(=O)(=O)N2CCSCC2)c1` is 7.09%.
In the case of `CN(CC(=O)N1CCC(Oc2ccccc2)CC1)c1cnccn1`, the INHIBITION was 33.16%.
Next, `Cc1ncccc1OC1(C(=O)NCCNc2ccccc2)CCNCC1`: -25.28%; `O=C(c1ccc2c(c1)OCCCO2)N1CCCC(n2ccnc2)C1` (configuration not stated): 11.95%.
On to `Cc1cnn(CC2CCCCN2C(=O)c2cccnc2N(C)C)c1` (configuration not stated), for which the INHIBITION was determined as 70.27%.
The figure for `COc1cc(C2(C(=O)N3CCN(CC(C)O)CC3)CC2)ccc1C` (configuration not stated) is -71.2%.
As for `Cc1n[nH]c(C)c1CCN(C)C(=O)C(c1cccnc1)N1CCOCC1` (configuration not stated), the INHIBITION turned out to be 51.31%.
With `CCOCC1CCN(C(=O)C(c2cccc(F)c2)N(C)C)CC1` (configuration not stated), the INHIBITION is listed as -15.23%.
Regarding `Cc1cccc(NCc2ncc(C(C)(C)C)o2)c1`, the INHIBITION came out at 75.37%.
Next, `O=C(c1cnccn1)N1C[C@@H](OCc2cccnc2)[C@H]2OCCC[C@H]21`: -39.95%; `O=C(NCC1CC1)[C@@H]1CCO[C@@H]2CCN(Cc3ccsc3)C[C@H]21`: 28.38%.
Next, `COCc1nnc(C(=O)N2CC(N3CCCCC3)C2)o1`: -13.03%.
Next, `COCCN1CCC(CNC(=O)C2(c3cccc(Cl)c3)CC2)C1` (configuration not stated): 56.02%.
Regarding `CCC(CC)c1cc(CNC(=O)N2CCC(CO)CC2)on1`, the INHIBITION is recorded as -11.8%.
Take `Cc1ccc(-c2cc(CNC(=O)N3CCC(N(C)C)CC3)on2)cc1`: the INHIBITION is on record as 23.24%.
Next, `CCN(Cc1cccc(C(N)=O)c1)c1ccccc1`: 36.74%.
Next, `COCC1CC2(CCN(C(=O)c3oc4ccccc4c3C)CC2)CO1` (configuration not stated): 5.15%.
Regarding `CCCn1ncc2c(C(=O)Nc3cnn(CC)c3C)cc(C3CC3)nc21`, the INHIBITION is on record as 34.52%.
`CC(C)N1CCN(C(=O)c2ccccc2NCc2cccnc2)CC1`: the INHIBITION came out at 8.73%.
